Data as given in PubChem BioAssay AID504806 (National Center for Advancing Translational Sciences (NCATS), 2011).
A number with no mark means an inactive call. Activity calls are given as the source filed them. Calls come from the whole dose curve; as a rule, active = well fitted activation curve with a large enough effect; inactive = flat fitted curve, though single readings scatter.

assay: Followup screen of LOPAC molecules that induce DNA re-replication in SW480 adenocarcinoma cells; conditions: Hoechst nuclear DNA content imaging, 48 h; series mostly up to 46.1 µM; activation (re-replication): at the top concentration
Description: NIH Molecular Libraries Probe Production Network [MLPCN] NIH Chemical Genomics Center [NCGC] MLPCN Grant: Fast Track K99 CA136555 Assay Provider: Melvin DePamphilis, NICHD, NIH Assay Overview Eukaryotic cells normally restrict genome duplication to once per cell division. When this process is aberrant, DNA re-replication occurs when cells reinitiate DNA replication before the first round of replication is complete. DNA re-replication induces the DNA damage response, arrests cell proliferation, and triggers apoptosis. The cell cycle components cyclin A, Cdt-1, Cdc6 and geminin are critical regulators of this process and their misregulation results in DNA re-replication in normal and cancer cells. To identify compounds that induce re-replication in normal cells, an image-based assay was used to measure DNA content of nuclei, as detected by the fluorescent DNA binding dye, Hoechst. Cell nuclei were imaged by a fluorescence scanning plate imager and compounds that induce DNA re-replication were identified by the increase of nuclei with elevated fluorescence intensity.
Assay Protocol Summary For screening, 250 cells in 5 uL/well were dispensed into black clear 1536-well plates (Aurora) using a solenoid-based dispenser. Following transfer of 23 nL compound or DMSO vehicle by a pin tool, the plates were incubated 48 hr at 37 C and 5% CO2. After addition of 1 uL/well Hoescht stain, the plates were incubated 40 min at 37 C, 5% CO2 and total intensity of fluorescent objects (nuclei) were enumerated by an Acumen Explorer Ex3 (TTP LabTech) fluorescence scanning plate imager (405 nm excitation, 500-530 nm emission). Keywords: NIH Roadmap, MLPCN, MLI, MLSMR, qHTS, NCGC, DNA replication, cancer

Compound	Potency	activation (re-replication) [%]
CCN(CC)C(=S)SSC(=S)N(CC)CC.[Cl-].[Cl-].[Cu+2]	37.8 nM (active)	–
CCN(CC)C(=S)SSC(=S)N(CC)CC	30 nM (active)	–
CS(C)=O.[Cl-].[Cl-].[Cu+2]	–	5.94
CC(=O)[O-].CS(C)=O.[Cu+]	–	2.13
CCCCCCN(CCCCCC)C(=O)Cc1c(-c2ccc(F)cc2)[nH]c2ccccc12	26800 nM (active)	–
CC(=O)[O-].CCN(CC)C(=S)SSC(=S)N(CC)CC.[Cu+]	37.8 nM (active)	–
